Screens from PubChem BioAssay.
An excerpt weighted towards active compounds, which were near 7% of everything screened.
PLK1 PBD block – inhibitors of human PLK1 polo-box domain binding. Plk1 PBD binding of FITC phosphopeptide, fluorescence polarization. P53350. 360,000 compounds, 2.8% hits. AID 720504. Potency, µM, usual class: inhibitors; note: series mostly up to about 57 µM; nearly all actives have a fitted effect of over 65% in size
JMJD2A Tudor – blocks the human JMJD2A Tudor domain; O75164; AlphaScreen JMJD2A-Tudor / H3K4me3 peptide binding; Potency, µM (highest dose often 114 µM), usual class: inhibitors; 390,000 compounds, 4.4% hits; note: nearly all actives have a fitted effect of over 50% in size
HP1b binding inh – HP1-beta chromodomain-methylated histone interaction inhibition; P83916; AlphaScreen HP1-beta / biotin-H3K9me3 peptide binding; Potency, µM (doses to about 114 µM), most hits filed as inhibitors; 390,000 compounds, 0.56% hits; AID 540317; note: nearly all actives have a fitted effect of over 70% in size
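Compound inhibition of the preformed complex between 50 nM HP1-beta and 50 nM biotinylated H3K9me3 peptide was read by AlphaScreen. Buffer was PBS pH 7.4 with 0.01% Tween-20. Incubations ran 30 min at room temperature, with 10 ug/mL donor/acceptor beads.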
KAT2A inh – blocks human GCN5L2 histone acetyltransferase. Q92830. AID 504327. GCN5L2 HAT assay, ThioGlo1 CoA-SH fluorescence. 390,000 compounds, 0.21% hits. Potency, µM (doses to about 58.9 µM), actives largely listed as inhibitors
Target sequence (Q92830 whole entry, looked up): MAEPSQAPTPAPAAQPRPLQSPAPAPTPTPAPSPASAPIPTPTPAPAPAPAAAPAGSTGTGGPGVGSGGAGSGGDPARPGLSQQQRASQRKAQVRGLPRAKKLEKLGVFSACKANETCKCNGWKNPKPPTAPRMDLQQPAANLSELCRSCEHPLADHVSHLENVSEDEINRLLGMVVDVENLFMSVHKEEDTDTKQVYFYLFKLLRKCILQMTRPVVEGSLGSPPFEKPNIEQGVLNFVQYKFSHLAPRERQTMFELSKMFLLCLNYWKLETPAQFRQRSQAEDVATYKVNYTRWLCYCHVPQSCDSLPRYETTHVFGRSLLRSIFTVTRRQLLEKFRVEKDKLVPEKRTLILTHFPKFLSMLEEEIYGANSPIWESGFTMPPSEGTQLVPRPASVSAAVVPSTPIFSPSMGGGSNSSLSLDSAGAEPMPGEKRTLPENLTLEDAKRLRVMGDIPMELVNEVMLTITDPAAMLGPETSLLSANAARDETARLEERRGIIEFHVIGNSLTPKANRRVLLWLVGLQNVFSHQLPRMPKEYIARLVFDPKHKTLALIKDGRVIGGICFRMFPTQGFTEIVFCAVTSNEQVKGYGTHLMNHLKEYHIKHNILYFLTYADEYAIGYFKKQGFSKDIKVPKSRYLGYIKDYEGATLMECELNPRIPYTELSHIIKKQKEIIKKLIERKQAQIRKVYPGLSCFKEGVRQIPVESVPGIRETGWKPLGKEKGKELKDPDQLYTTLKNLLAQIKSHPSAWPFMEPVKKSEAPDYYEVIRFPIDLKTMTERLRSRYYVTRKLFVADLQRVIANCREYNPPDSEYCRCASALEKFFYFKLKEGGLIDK
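Enzyme at 20nM final was mixed with library compounds for 15 min at room temperature. Peptide H3(1-25) at 75uM, acetyl-CoA at 70uM and ThioGlo1 at 50uM were then added. Plates were read immediately and after 20 min (Ex340nm/Em540nm).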
PI5P4Ka inh – PI5P4K alpha (human) kinase inhibition; 330,000 compounds, 1.2% hits; max response, %; P48426; PI5P4Kalpha enzyme, ADP-Glo luminescence, 60 min; active compounds read low; active = max response of -50% or lower; inconclusive = between -30% and -50%; inactive = -30% or higher; note: value at the top dose of about 77 µM
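Single end-point luminescence (ADP-Glo) quantified ADP from PI5P4Kalpha turnover; ATP 5 microM final, 1 h at RT, 0.1% CHAPS and 0.28 mM EGTA in HEPES pH 7.4.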
BAZ2B inh – BAZ2B (human) inhibition; AlphaScreen BAZ2B-H3K14Ac peptide displacement; Q9UIF8; 360,000 compounds, 4.4% hits; Potency, µM (doses to about 114 µM), actives largely listed as inhibitors; AID 504333; note: nearly all actives have a fitted effect of over 60% in size
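Complex of BAZ2B and biotin-H3K14Ac (50 nM apiece) forms over 30 min at RT, then faces library compounds up to 110 uM for another 30 min; AlphaScreen beads added, 20 min dark incubation, luminescence read.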
Large screens that a line does not name were inactive. Unless noted, calls come from the whole dose curve; as a rule, active = well fitted curve in the direction sought with a large enough effect; inconclusive = small, poorly fitted or top-dose-only effect, or another doubt; inactive = no such curve, though single readings can be large; an effect the other way counts as inactive or inconclusive.

CCCCNC(=O)CC1S/C(=N/N=C/c2ccc(OC)cc2)NC1=O (stereo not drawn)	none
COC(=O)C1=C(C)NC(=O)/C1=C\c1cc(C)n(-c2ccccc2C)c1C	JMJD2A Tudor 44.7µM, BAZ2B inh 44.7µM
CC(Oc1ccccc1)C(=O)NC1=NCCS1 (stereo not drawn)	JMJD2A Tudor 32µM
Nc1cc(=O)[nH]c(SCc2cccc3ccccc23)n1	none
COc1cc2oc(=O)cc(CN3CCN(c4ccccc4F)CC3)c2cc1Cl	PI5P4Ka inh inconclusive (no result: JMJD2A Tudor, HP1b binding inh, KAT2A inh, BAZ2B inh)
COc1ccc(NC(=O)CNC(c2ccccc2)c2ccccc2)cc1Cl	none
N#CC1=C(N)N=C(SCc2cccc3ccccc23)C(C(N)=O)C12CCCCC2 (stereo not drawn)	JMJD2A Tudor 56µM, BAZ2B inh inconclusive
Fc1ccc(NC(=S)NCc2ccccc2)cc1	none
CCC(C)c1ccc(NC(=O)CN(C)CC(=O)Nc2cccc(OC)c2)cc1 (stereo not drawn)	BAZ2B inh 50µM
COCCCNC(=O)COc1ccc(Cl)c(C)c1	none (no result: PI5P4Ka inh)
CCN(CC)c1ccc(CNc2nc3ccccc3n2CC)cc1	JMJD2A Tudor inconclusive, HP1b binding inh inconclusive, BAZ2B inh 45µM
C#CCOCCOCCOCCNc1nc(N2CCN(C(=O)[C@H](Cc3ccc(O)cc3)n3cc([C@@H](N)CC(C)C)nn3)CC2)nc(N2CCN(C(=O)[C@H](Cc3ccc(O)cc3)n3cc([C@@H](N)CC(C)C)nn3)CC2)n1	BAZ2B inh 50.1µM (no result: PLK1 PBD block, JMJD2A Tudor, HP1b binding inh, PI5P4Ka inh)
OC(COc1ccccc1)CN1CCN(C(c2ccccc2)c2ccccc2)CC1 (stereo not drawn)	BAZ2B inh inconclusive
COc1ccc(N/N=C(\C#N)C(N)=O)cc1	none
CC[C@]12c3[nH]c4cc(CCC(=O)N(C)C)ccc4c3CCN1C(=O)[C@@H](CC(=O)NCCCOC)C[C@@H]2C(=O)N1CCN(C(=O)C2CC2)CC1	PLK1 PBD block 21.2µM, PI5P4Ka inh inconclusive (no result: BAZ2B inh)
CCCOc1ccc(C2C(C(=O)c3ccc(C)o3)=C(O)C(=O)N2CCN2CCOCC2)cc1OC (stereo not drawn)	JMJD2A Tudor 22µM, KAT2A inh inconclusive
Cc1nc2ccc(N=NC3=C(O)CCCC3=O)cc2s1	JMJD2A Tudor inconclusive
Nc1ccn(C2OC(CO)C(O)C2F)c(=O)n1 (stereo not drawn)	none (no result: JMJD2A Tudor, HP1b binding inh, KAT2A inh, BAZ2B inh)
COc1cc(C2NC(=O)NC3=C2C(=O)OC3)cc(OC)c1OC (stereo not drawn)	PLK1 PBD block 29.9µM
CCc1ccccc1NC1=NCC(=O)N1Cc1ccc(OC)cc1	BAZ2B inh inconclusive
CCOc1ccc(CN(C)C(=O)Cc2c[nH]c3ccccc23)cc1	none
CO/N=C(\C(=O)N[C@@H]1C(=O)N2C(C(=O)O)=C(COC(N)=O)CS[C@H]12)c1ccco1	JMJD2A Tudor 25.1µM
CC(C)CC(=O)Nc1nc2nc(-c3ccccc3)cc(=O)n2[nH]1	JMJD2A Tudor inconclusive, BAZ2B inh 50µM (no result: PLK1 PBD block, PI5P4Ka inh)
O=C(c1ccccc1)c1ccc(O)c(O)c1O	JMJD2A Tudor 25.1µM, HP1b binding inh inconclusive, PI5P4Ka inh -90.9 (no result: KAT2A inh, BAZ2B inh)
COc1cccc(/C=N/NC(=O)CNC(=O)c2ccncc2)c1O	none
CC(=O)Oc1ccc(C(=O)[C@H]2[C@H]3C(=O)N(c4cccc5ccccc45)C(=O)[C@H]3[C@@H]3C=CC=NN32)cc1	PLK1 PBD block 42.3µM, JMJD2A Tudor inconclusive, BAZ2B inh inconclusive
O=C1/C(=C/c2ccccn2)SC(=S)N1NS(=O)(=O)c1ccccc1	none
COc1ccc(CNC(=O)N2CCN(c3cccc(C)c3C)CC2)cc1OC	none
Cc1ccccc1N1CCN(C2CCCN(C(=O)c3ccc(Cl)s3)C2)CC1 (stereo not drawn)	none
CCCn1c(Nc2nc3ccccc3n2C)nc2ccccc21	JMJD2A Tudor 56µM, BAZ2B inh 8.9µM
Nc1nc(N)nc(-c2ccc(Cl)cc2)n1	BAZ2B inh 79µM (no result: PI5P4Ka inh)
CC(=O)N1c2c(cc(Br)cc2S(=O)(=O)N2CCN(C(=O)c3ccco3)CC2)CC1C (stereo not drawn)	PLK1 PBD block 4.7µM, JMJD2A Tudor 22µM, PI5P4Ka inh inconclusive
COc1ccc(N2C(=O)[C@@H]3[C@H](C2=O)[C@H]2c4ccccc4C=CN2[C@@H]3C(=O)Nc2ccccc2)cc1	JMJD2A Tudor inconclusive
O=C(O)/C=C/C(=O)N1CCN(c2ccc(F)cc2)CC1	PLK1 PBD block 19µM
Cc1cccc(C)c1-n1nnnc1C(c1ccnc2ccccc12)N1CCN(C/C=C/c2ccccc2)CC1 (stereo not drawn)	none (no result: JMJD2A Tudor, HP1b binding inh, KAT2A inh, BAZ2B inh)
Cc1ccc(NCCC(=O)c2cccs2)cc1C	PLK1 PBD block inconclusive, JMJD2A Tudor 56µM, HP1b binding inh inconclusive, BAZ2B inh inconclusive
COCc1cccc(C2=CC(=O)C[C@H](c3ccc(OC)cc3)C2)c1	none
O=C(CSc1nc(-c2ccccc2)ns1)NCC1CCCO1 (stereo not drawn)	PLK1 PBD block 15µM
CC(=O)c1cccc(CN2CCCC(C(=O)Nc3ccc(-c4ccco4)cc3)C2)c1 (stereo not drawn)	JMJD2A Tudor inconclusive, HP1b binding inh 18µM, BAZ2B inh 40µM
CN1C(=O)C(CC(=O)O)S/C1=N\N=C\c1ccc(O)cc1O (stereo not drawn)	none
Cc1cc(C(C)(C)C)ccc1OCCN1CCCC1	JMJD2A Tudor 8.91µM, BAZ2B inh inconclusive
CC1CCCCN1S(=O)(=O)c1ccc2c(c1)C(C)(C)C(=O)N2C (stereo not drawn)	none
COc1ccc(/C=N/NC(=O)c2cc(-c3ccccc3)nc3ccccc23)c(C(=O)O)c1OC	none
CCCCNC(=O)C1(C)CCCCN1C(=O)c1cncc(Br)c1 (stereo not drawn)	none (no result: JMJD2A Tudor, HP1b binding inh, KAT2A inh, BAZ2B inh)
CCOc1cccc(CNc2ccc(O)cc2)c1OCc1ccc(Cl)cc1	JMJD2A Tudor 79µM
CCOc1ccc(NC(=O)CN(C)C(=O)c2cc(S(=O)(=O)N3CCCCCC3)ccc2OC)cc1OCC	none
Cc1cc(C(=O)OCC(=O)N2CC(=O)Nc3ccccc32)c(C)n1-c1ccccc1	JMJD2A Tudor 56µM, HP1b binding inh inconclusive, BAZ2B inh 50µM
S=c1[nH]nc(Nc2ccccc2Cl)s1	PLK1 PBD block 19µM, JMJD2A Tudor 6.3µM, HP1b binding inh 22µM, KAT2A inh 25µM, PI5P4Ka inh -78, BAZ2B inh 45µM
Cc1cccc(-c2noc(-c3ccccc3C(=O)NCc3ccco3)n2)c1	JMJD2A Tudor inconclusive, BAZ2B inh 50µM
CCCNC(=O)C(=O)NCC(c1ccc2c(c1)OCO2)N1CCOCC1 (stereo not drawn)	none (no result: PLK1 PBD block, PI5P4Ka inh)
COc1cc(NC(C)CCc2ccccc2)cc(OC)c1OC (stereo not drawn)	JMJD2A Tudor 45µM, HP1b binding inh inconclusive, BAZ2B inh inconclusive
O=C(NCCCN1CCN(c2cccc(Cl)c2)CC1)c1sc2ncccc2c1-n1cccc1	JMJD2A Tudor 32µM, BAZ2B inh 35µM (no result: PLK1 PBD block, PI5P4Ka inh)
O=c1[nH]c(=O)c2[nH]c(=S)[nH]c2[nH]1	PLK1 PBD block 8.44µM, JMJD2A Tudor 2.51µM, HP1b binding inh 10µM, PI5P4Ka inh -86.1 (no result: KAT2A inh, BAZ2B inh)
Cc1ccc(NCCC(=O)c2cccs2)cc1Cl	none
Cc1cc(/C=C2/C(=N)N3C(=NC2=O)SN=C3S(C)(=O)=O)c(C)n1-c1ccccc1F	PLK1 PBD block inconclusive, JMJD2A Tudor inconclusive, KAT2A inh 22.4µM, PI5P4Ka inh -61.7, BAZ2B inh 44.7µM
